Experimental findings from PubChem BioAssay (Tox21) are described below.

Assay [1] in a line: qHTS RealTime-Glo MT Cell Viability Assay in HEK293 cells - 40 hour (AID 1224874). Also: nearly all actives have a fitted effect of over 50% in size. Also: potency is read from the fitted curve at half-maximal effect. To be noted: RealTime-Glo luminescence; max response: hits give low values. Summed up:
(§1)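 Measured as luminescence from the same continuously cultured HEK293 wells at successive time points (0, 8, 16, 24, 32, 40 h) after compound addition. Reagent present from seeding; dosing at 5 h; incubation 37 C.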
In general terms: qHTS replaces the single test concentration by a dilution series.

Assay [2] in a line: A CellTox Green Cytotoxicity Assay to monitor cytotoxicity in HEK293 cells - 24 hour (AID 1224875). Also: nearly all actives have a fitted effect of over 45% in size. Also: potency is read from the fitted curve at half-maximal effect. Summed up: (§2)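 Homogeneous no-lysis format: HEK293 cell suspension mixed with CellTox Green reagent, seeded, incubated 5 h at 37 C/5% CO2, then dosed by pintool with compound in DMSO.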
Assay [3] is described as follows: qHTS RealTime-Glo MT Cell Viability Assay in HepG2 cells - 32 hour (AID 1224877). Also: nearly all actives have a fitted effect of over 55% in size. Also: potency is read from the fitted curve at half-maximal effect. The method, boiled down:
(§3)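 Luminescence read-out: viable HepG2 cells reduce a prosubstrate to a NanoLuc substrate, giving a signal proportional to live cell number. Reads taken at 0, 8, 16, 24, 32 and 40 h of compound exposure at 37 C.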

A short description of assay [4]: A CellTox Green Cytotoxicity Assay to monitor cytotoxicity in HepG2 cells - 24 hour (AID 1224878). Also: nearly all actives have a fitted effect of over 45% in size. Also: potency is read from the fitted curve at half-maximal effect. The method, boiled down:
(§4)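 Fluorescent DNA-binding dye, 600 HepG2 cells/well, 5 h preincubation then compound in DMSO; same plates read at 0–40 h, 37 C.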

A short description of assay [5]: A CellTox Green Cytotoxicity Assay to monitor cytotoxicity in HepG2 cells - 40 hour (AID 1224879). Also: nearly all actives have a fitted effect of over 40% in size. Also: potency is read from the fitted curve at half-maximal effect. The method, boiled down:
as §4

A short description of assay [6]: qHTS RealTime-Glo MT Cell Viability Assay in HEK293 cells - 0 hour (AID 1224880). Also: top concentration of the series differs between compounds; nearly all actives have a fitted effect of over 45% in size. The method, boiled down: as §1
Assay [7] is described as follows: A CellTox Green Cytotoxicity Assay to monitor cytotoxicity in HEK293 cells - 32 hour (AID 1224881). Also: nearly all actives have a fitted effect of over 40% in size. Also: potency is read from the fitted curve at half-maximal effect. The method, boiled down: as §2
Assay [8] can be described thus: A CellTox Green Cytotoxicity Assay to monitor cytotoxicity in HepG2 cells - 32 hour (AID 1224883). Also: nearly all actives have a fitted effect of over 50% in size. Also: potency is read from the fitted curve at half-maximal effect. The method, boiled down:
as §4

Assay [9] in a line: A CellTox Green Cytotoxicity Assay to monitor cytotoxicity in HEK293 cells - 8 hour (AID 1224884). Also: nearly all actives have a fitted effect of over 35% in size. Also: potency is read from the fitted curve at half-maximal effect. The method, boiled down: as §2
The nature of assay [10]: qHTS RealTime-Glo MT Cell Viability Assay in HepG2 cells - 16 hour (AID 1224885). Also: nearly all actives have a fitted effect of over 50% in size. Also: potency is read from the fitted curve at half-maximal effect. Summed up:
as §3

Assay [11] is described as follows: qHTS RealTime-Glo MT Cell Viability Assay in HEK293 cells - 24 hour (AID 1224886). Also: nearly all actives have a fitted effect of over 50% in size. Also: potency is read from the fitted curve at half-maximal effect. The method, boiled down: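 Nonlytic real-time viability readout: viable cells convert prosubstrate to NanoLuc substrate, giving luminescence proportional to live cell number. HEK293, 600 cells/well, compound added after 5 h, continuous culture at 37 C.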
Assay [12] in a line: qHTS RealTime-Glo MT Cell Viability Assay in HEK293 cells - 8 hour (AID 1224887). Also: nearly all actives have a fitted effect of over 50% in size. Also: potency is read from the fitted curve at half-maximal effect. Summed up:
as §1

The nature of assay [13]: qHTS RealTime-Glo MT Cell Viability Assay in HepG2 cells - 0 hour (AID 1224889). Also: nearly all actives have a fitted effect of over 50% in size. The method, boiled down:
as §3

Assay [14] can be described thus: qHTS assay to identify small molecule antagonists of the estrogen receptor alpha (ER-alpha) signaling pathway using the BG1 cell line in the presence of 0.1 nM 17-beta-estradiol - cell viability counter screen (AID 1259241). Also: nearly all actives have a fitted effect of over 40% in size. The method, boiled down: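 Cells were plated and left 24 hr, compounds in DMSO were pinned in, 17beta-estradiol was added to 0.1 nM final, and after 22 hr CellTiter-Fluor reagent was added for 30 min before fluorescence was read.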

A short description of assay [15]: qHTS assay to identify small molecule antagonists of the androgen receptor (AR) signaling pathway using the MDA cell line in the presence of 0.5 nM R1881 - cell viability counter screen (AID 1259242). Also: nearly all actives have a fitted effect of over 45% in size. Also: potency is read from the fitted curve at half-maximal effect. The method, boiled down: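 Human breast carcinoma MDA-kb2 cells, cultured without CO2, receive compounds alongside 0.5 nM (final) R1881 agonist. After 16 hr at 37C, viability is taken as live-cell protease signal.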

Assay [16] is described as follows: A CellTox Green Cytotoxicity Assay to monitor cytotoxicity in HepG2 cells - 16 hour (AID 1224876). Also: nearly all actives have a fitted effect of over 45% in size. Also: potency is read from the fitted curve at half-maximal effect. Summed up: as §4
Assay [17] can be described thus: A CellTox Green Cytotoxicity Assay to monitor cytotoxicity in HepG2 cells - 0 hour (AID 1224882). Also: nearly all actives have a fitted effect of over 35% in size. Summed up: as §4
A short description of assay [18]: A CellTox Green Cytotoxicity Assay to monitor cytotoxicity in HEK293 cells - 16 hour (AID 1224888). Also: nearly all actives have a fitted effect of over 35% in size. Also: potency is read from the fitted curve at half-maximal effect. Summed up:
as §2

The nature of assay [19]: A CellTox Green Cytotoxicity Assay to monitor cytotoxicity in HepG2 cells - 8 hour (AID 1224890). Also: nearly all actives have a fitted effect of over 45% in size. Also: potency is read from the fitted curve at half-maximal effect. Summed up: as §4

SMILES strings stand for the structures. A number with no mark means an inactive call. Inconclusive results are not listed. The source made the active and inactive calls. Calls follow the shape of the dose curve; as a rule, active = well fitted curve in the direction sought with a large enough effect in the repeat runs; inconclusive = weak or mixed curves; inactive = no such curve, though single readings can be large; an effect the other way counts as inactive or inconclusive.
% is scaled to controls: 0 for no effect and ±100 for the full control effect.

`CCCCCCCC/C=C/CCCOC(C)=O`: the max response in assay [1] is 4.7%. Also, the Potency entry in assay [2], in [3], in assay [4], in [5], in [6] and in assay [7] was “inactive” each time. The Potency result in assay [8], in assay [9], in assay [10], in assay [11], in [12] and in [13] was “inactive” throughout. For the same molecule, the Potency entry in [14] and in assay [15] was “inactive” each time.
As for `COc1ccccc1OCCNCC(O)COc1cccc2[nH]c3ccccc3c12` (stereo not given), the Potency in [1] is 10.7 µM (active); in assay [16] it was 23.9 µM (active); in assay [3], 23.9 µM (active); in [4], 26.8 µM (active); in assay [5], 23.9 µM (active); in assay [8], 23.9 µM (active). The Potency in [10] is 23.9 µM (active); in [11] it was 10.7 µM (active); in [12], 16.9 µM (active). The Potency result in assay [2], in assay [6], in assay [17], in [9], in assay [18] and in [13] was “inactive” in each case. In addition, in [19], the Potency result is “inactive”.
Consider `C=CC(=O)OCC(O)COc1ccccc1` (stereo not given), for which the max response in [1] was 8.54%. For the same molecule, the Potency result in [2], in assay [16], in [3], in assay [4], in assay [6] and in assay [8] was “inactive” in each case. Moreover, the Potency result in [9], in assay [11], in [12], in assay [18], in assay [13] and in assay [19] was “inactive” in each case. In addition, the Potency entry in assay [14] and in assay [15] was “inactive” throughout.
`Nc1ncnc2c1ncn2[C@@H]1O[C@H](COP(=O)(O)O)[C@@H](O)[C@H]1O`: the max response in [1] is 3.96%. Further, the Potency entry in assay [2], in assay [16], in [3], in assay [4], in [5] and in assay [6] was “inactive” in each case. Moreover, the Potency entry in assay [7], in [17], in assay [8], in [9], in assay [11] and in [12] was “inactive” in each case. Besides, the Potency result in [18], in assay [19], in [14] and in assay [15] was “inactive” in each case.
On to `CCCCCCC(C)Nc1ccc(Nc2ccccc2)cc1` (stereo not given), for which the Potency was 21.9 µM (active) in assay [1], 21.9 µM (active) in [11] and 19.5 µM (active) in assay [12]. Further, the Potency result in [2], in assay [16], in assay [5], in assay [7], in assay [8] and in assay [9] was “inactive” throughout. In addition, the Potency result in assay [19], in assay [14] and in assay [15] was “inactive” each time.
For the molecule `C[C@]12CC[C@H]3C(=CCc4cc(O)ccc43)[C@@H]1CCC2=O`, the Potency in assay [1] and in assay [11] was 43.6 µM (active) throughout. For the same molecule, the Potency result in [2], in assay [16], in [3], in assay [4], in [6] and in assay [7] was “inactive” throughout. The Potency result in assay [17], in [9], in [12], in [18], in [13] and in [19] was “inactive” in each case. The Potency entry in assay [14] and in assay [15] was “inactive” throughout.
Consider `CN1CCN(C2Cc3ccccc3Sc3ccc(Cl)cc32)CC1` (stereo not given), for which the Potency was 23.9 µM (active) in [1]; 21.3 µM (active) in [2]; 26.8 µM (active) in assay [16]; 23.9 µM (active) in assay [3]; 23.9 µM (active) in assay [4]; 23.9 µM (active) in assay [5]. Moreover, the Potency is 21.3 µM (active) in assay [7], 23.9 µM (active) in assay [8], 19 µM (active) in assay [9] and 21.3 µM (active) in assay [18]. Also, the Potency result in assay [6], in assay [17], in assay [12], in assay [13] and in [14] was “inactive” throughout.
Regarding `CCC(=O)OCCc1ccccc1`, the max response in assay [1] was 14%. In addition, the Potency result in [2], in assay [16], in assay [3], in assay [5], in assay [6] and in assay [7] was “inactive” throughout. The Potency entry in assay [17], in assay [8], in [9], in assay [10], in [11] and in [12] was “inactive” throughout. The Potency result in assay [18], in assay [13], in assay [19], in assay [14] and in assay [15] was “inactive” each time.
For the molecule `COc1ccccc1C=O`, the max response in assay [1] is 3.17%. The Potency result in assay [2], in [16], in assay [3], in assay [4], in assay [5] and in assay [6] was “inactive” throughout. In addition, the Potency entry in assay [7], in [17], in assay [8], in [11], in [12] and in [18] was “inactive” in each case. Further, the Potency entry in assay [13], in [19], in [14] and in assay [15] was “inactive” throughout.
As for `CCCCOc1ccc(C(=O)CCN2CCCCC2)cc1`, the Potency was 13.4 µM (active) in [1]; 16.9 µM (active) in assay [2]; 19 µM (active) in assay [16]; 10.7 µM (active) in assay [3]; 19 µM (active) in assay [5]; 19 µM (active) in assay [7]. For the same molecule, the Potency was 12 µM (active) in [8], 23.9 µM (active) in assay [10], 23.9 µM (active) in [11] and 21.3 µM (active) in assay [19]. The Potency result in assay [6], in assay [17], in assay [9], in assay [18], in [13] and in assay [14] was “inactive” each time.
As for `Cc1cn[nH]c1`, the max response in [1] is 7.93%. In addition, the Potency entry in assay [2], in [16], in assay [3], in assay [4], in assay [5] and in assay [6] was “inactive” in each case. Further, the Potency entry in assay [7], in assay [8], in assay [9], in assay [10], in assay [11] and in [12] was “inactive” in each case. The Potency result in assay [18], in [13], in assay [19], in assay [14] and in assay [15] was “inactive” each time.
As for `CCc1cccc(C)c1`, the max response in assay [1] was -0.877%. Further, the Potency entry in assay [2], in [3], in assay [4], in [5], in assay [6] and in assay [7] was “inactive” each time. In addition, the Potency entry in assay [8], in assay [9], in [10], in [11], in assay [12] and in assay [18] was “inactive” in each case. Also, the Potency entry in assay [13], in [19], in [14] and in assay [15] was “inactive” throughout.
With `O=C1NC2CCCCN2C12CCN(CCCN1c3ccccc3CCc3ccc(Cl)cc31)CC2` (stereo not given), the Potency in [1] was 8.49 µM (active); in [2], 19 µM (active); in assay [3], 23.9 µM (active); in assay [4], 23.9 µM (active); in assay [5], 23.9 µM (active); in assay [7], 21.3 µM (active). Further, the Potency is 23.9 µM (active) in assay [8], 8.49 µM (active) in assay [11], 6.01 µM (active) in [12] and 26.6 µM (active) in assay [15]. Moreover, the Potency result in [6], in assay [17] and in assay [13] was “inactive” each time.
